Measured values published in PubChem BioAssay AID1851 (National Center for Advancing Translational Sciences (NCATS), 2009).
“And” between values parts separate entries of the source, which are not always exact repeats. Equal entries are not always repeated. The campaign covered roughly 16,000 compounds. About 2,600 (16%) were called active. About 20% were inconclusive and are not listed. A selection follows. Values without a mark were called inactive. Calls follow the shape of the dose curve; as a rule, active = well fitted curve in the direction sought with a large enough effect; inconclusive = small, poorly fitted or top-dose-only effect, or effect the other way; inactive = no such curve, though single readings can be large or run the other way.

These molecules were tested against Cytochrome P450 2D6 (Homo sapiens) (UniProt P10635) (assay: Cytochrome panel assay with activity outcomes). Settings: recombinant CYP, pro-luciferin dealkylation, luminescence, p450-cyp2d6; series mostly up to 57.1 µM.
% is scaled to controls: 0 for no effect and ±100 for the full control effect.

Sequence of Cytochrome P450 2D6 (Homo sapiens) (P10635 whole entry, looked up): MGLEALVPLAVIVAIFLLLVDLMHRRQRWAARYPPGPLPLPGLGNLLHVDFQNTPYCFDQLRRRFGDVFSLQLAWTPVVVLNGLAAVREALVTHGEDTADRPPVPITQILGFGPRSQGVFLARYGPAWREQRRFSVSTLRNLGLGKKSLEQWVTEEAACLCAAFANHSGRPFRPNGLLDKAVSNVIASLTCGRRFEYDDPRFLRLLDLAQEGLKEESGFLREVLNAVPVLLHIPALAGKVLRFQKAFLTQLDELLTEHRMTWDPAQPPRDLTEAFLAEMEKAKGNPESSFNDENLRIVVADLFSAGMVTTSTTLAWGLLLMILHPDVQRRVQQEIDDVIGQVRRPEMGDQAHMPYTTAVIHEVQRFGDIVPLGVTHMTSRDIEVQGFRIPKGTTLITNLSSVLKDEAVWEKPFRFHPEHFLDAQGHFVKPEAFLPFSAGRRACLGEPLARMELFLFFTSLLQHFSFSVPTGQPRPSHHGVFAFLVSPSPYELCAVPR

| Compound | AC50 | activity, negative = inhibition |
| --- | --- | --- |
| CCC(C)NC(=O)c1ccccc1NC(=O)Nc1ccccc1 (stereo not given) | inactive |  |
| c1ccc(-c2nc3ccccc3o2)nc1 | inactive |  |
| O=[N+]([O-])c1ccc(N/N=C\c2cccn2-c2ccccc2)nc1 | 4.47 µM (active) |  |
| CCNc1ncc2nc(-c3ccc(Cl)cc3)c(=O)n(Cc3cccc(OC)c3)c2n1 | inactive |  |
| CCn1c(SCC(=O)N/N=C/C=C\c2ccccc2[N+](=O)[O-])nnc1-c1ccccc1 | inactive |  |
| CCOP(=O)(OCC)c1nc(/C=C/c2ccccc2)oc1NCc1ccccc1 | inactive |  |
| O=C(O)C1CC2(C1)CC(C(=O)O)C2 (stereo not given) |  | 10.8% [at 11.4 µM] |
| Cc1nn(Cc2ccc(Cl)cc2)c(C)c1NC(=O)CSc1nc2c(c(C(F)(F)F)n1)CCc1ccccc1-2 | inactive |  |
| CC(C)CC(=O)Nc1sc2c(c1C#N)CC(C)(C)NC2(C)C | 7.94 µM (active) |  |
| Cc1ccc2c(c1)N(CC(=O)NC1CCCc3ccccc31)C(=O)CO2 (stereo not given) | 12.6 µM (active) |  |
| Cc1snc(SCC(=O)N/N=C(\N)COc2cccc(C(F)(F)F)c2)c1C#N | inactive |  |
| CN1CCN(c2ncnc3ccc(-c4cccc(C#N)c4)cc23)CC1 | inactive |  |
| CCN1CCCC1CNC(=O)CCNC(=O)c1cc(OC)c(OC)c(OC)c1 (stereo not given) | inactive |  |
| NCS(=O)(=O)O |  | 6.1% [at 11.4 µM] |
| CC(C)CCOc1ccc(NC(=O)C2OC3OC(C)(C)OC3C3OC(C)(C)OC23)cc1 (stereo not given) | inactive |  |
| CN(CCCNC(=O)c1ccc(/C=N/O)nc1)CCCN(C)Cc1ccccc1 | 2.82 µM (active) |  |
| COc1ccccc1Cn1c(=S)[nH]c2cc(C(=O)N3CCN(C)CC3)ccc2c1=O | inactive |  |
| COC(=O)C/C=C\[C@@H](C)[C@@H](/C=N\O[C@@H](C)c1cn([C@H]2COC[C@H]2O)nn1)OC |  | 15.1% [at 11.4 µM] |
| C/C(CCN1CCc2nc(-c3ccccc3)c(-c3ccccc3)cc2C1)=N\O[C@@H](C)c1cn([C@H](CO)Cc2ccccc2)nn1 |  | -8.59% [at 11.4 µM] and -16.7% [at 11.4 µM] |
| CN(C)c1ncnc2ccc(-c3ccoc3)cc12 | 10 µM (active) |  |
| NC(N)=N/N=C\c1ccc(C2CCNCC2)cc1 |  | -11% [at 11.4 µM] |
| Cc1ccc(S(=O)(=O)NCC(=O)N(CC(=O)NCc2ccco2)Cc2cccs2)cc1 | 3.98 µM (active) |  |
| Nc1cc(Cl)ccc1Oc1ccc(Cl)cc1 | 15.8 µM (active) |  |
| Clc1ccc(CSc2nccn2Cc2ccccc2)cc1 | 5.01 µM (active) |  |
| CCN(CC)c1ccc2cc(C(C)=O)c(=O)oc2c1 | inactive |  |
| NC[C@@H]1O[C@H](C23CC4CC(CC(C4)C2)C3)Cc2c1ccc(O)c2O | inactive |  |
| Cc1c2c(nc3ccccc13)-c1cccc(=O)n1C2 | inactive |  |

| Compound | AC50 | activity, negative = inhibition |
| --- | --- | --- |
| CCCc1cc2c(cc1NC(=O)c1ccccc1C)OCO2 | 8.91 µM (active) |  |
| C[C@@]12CCC(=O)C=C1CC[C@H]1[C@@H]2[C@@H](O)C[C@]2(C)[C@@H]1CC[C@@]2(O)C(=O)CO |  | 17% [at 11.4 µM] |
| COCCn1c(=O)cnc2cnc(Oc3cccc(Cl)c3)nc21 | inactive |  |
| CCOC(=O)c1c(NC(=O)c2c(Br)cnn2C)c(C#N)nn1-c1ccccc1 | inactive |  |
| Cc1noc(C)c1-c1nccc(N2CCOCC2)n1 | inactive |  |
| Cc1ccc(C(=O)NC2CCCCC2)cc1 | inactive |  |
| O=c1c(-c2ccc(F)cc2)nc2cnc(N3CCOCC3)nc2n1C[C@H]1CCCO1 | inactive |  |
| C[C@H](C(=O)c1ccncc1)c1ccccn1 |  | -3.93% [at 11.4 µM] |
| O=C1CCC(c2ccc(-n3ccnc3)cc2)=NN1 | 2.51 µM (active) |  |
| Cc1cccc(-n2cnc(C(=O)NC3CCCCCC3)c2)n1 | inactive |  |
| COCC(=O)N1CCC2(CCCN(c3ccncc3)C2)CC1 | inactive |  |
| Cn1ccnc1C[C@@](C)(O)c1ccccc1 |  | -12.1% [at 11.4 µM] |
| CN1C(=O)C(CC(N)=O)N(NC(=O)c2ccc(Cl)cc2)C1=S (stereo not given) | inactive |  |
| COc1ccc(-n2c(CNC(=O)c3ccc(S(=O)(=O)N4CCCC4)cc3)n[nH]c2=S)cc1 | inactive |  |
| CN(C)CCNC(=O)c1cc(Br)ccc1Cl | inactive |  |
| COn1c(-c2ccccc2)nc2c1CCc1nonc1-2 | inactive |  |
| O=C(CSc1nc2ccccc2o1)Nc1nc2ccccc2s1 | inactive |  |
| CCCS(=O)(=O)N1CCCC(C(=O)N2CCN(C(=O)OCC)CC2)C1 (stereo not given) | inactive |  |
| COc1ccc(S(=O)(=O)N2CCCCCC2)cc1N(C)S(=O)(=O)c1ccc(Cl)cc1 | inactive |  |
| Cn1c(=O)c(-c2cccs2)nc2cnc(N3CCNCC3)nc21 | inactive |  |
| O=C(NCCNC[C@@H](O)COc1ccc(O)cc1)N1CCOCC1 | inactive |  |
| COc1ccc(NC(=O)N2CCCC3(CCN(C(=O)c4cccn4C)CC3)C2)cc1 | inactive |  |
| Cc1cc(NC(=O)CCN2C(=O)C3C4CCC(C4)C3C2=O)c(C)cc1Br (stereo not given) | inactive |  |
| COc1ccccc1CN1CCC2(CC1)CCN(S(=O)(=O)c1ccccc1)CC2 | 0.158 µM (active) |  |
| Cc1ccc([C@@H](O)c2cnc(C)n2Cc2ccccc2)cc1 | 0.631 µM (active) |  |
| O=C(N/N=C/c1ccc2cccc(OCc3ccccc3)c2n1)c1ccc(Br)cc1 | inactive |  |
| CCCSc1nc(NCc2ccco2)c2c3c(sc2n1)COC(C)(C)C3 | 14.1 µM (active) |  |

| Compound | AC50 | activity, negative = inhibition |
| --- | --- | --- |
| Nc1nonc1-c1nc2ccccc2n1Cc1ccc(F)cc1Cl | inactive |  |
| COc1cc(Br)cc2cc(C(=O)NCC3CCCO3)c(=O)oc12 (stereo not given) | inactive |  |
| COc1ccc(NS(=O)(=O)c2cc(-c3nnnn3C)ccc2OC)cc1 | inactive |  |
| COc1ccccc1CNC(=O)CCCn1c(=O)c2ccccc2n(CC(=O)NC2CCCC2)c1=O | inactive |  |
| COc1ccccc1CNc1ncnc2ccc(-c3ccccc3CN(C)C)cc12 | 2.51 µM (active) |  |
| Cn1c([N+](=O)[O-])cnc1COC(N)=O |  | 1.78% [at 25.6 µM] |
| N#CCCn1c(=O)c(CCc2ccccc2)nc2cnc(Oc3cccc(Cl)c3)nc21 | inactive |  |
| c1nc(NCCN2CCOCC2)c2cc(-c3ccc4c(c3)OCO4)ccc2n1 | 7.94 µM (active) |  |
| Cn1c(=NC(=O)CCl)sc2ccccc21 | inactive |  |
| Cc1cnc(CNc2nc(-c3ccc4c(c3)OCO4)nc3ccccc23)cn1 | 15.8 µM (active) |  |
| C/C(=N/Nc1ccc2ccccc2n1)c1ccccc1O | 0.794 µM (active) |  |
| CCOC(=O)C(CC)(CC)C(=O)/C=C/c1ccc(Br)cc1 | inactive |  |
| O=C(NCc1cc(F)cc2c1OCCO2)[C@H]1C[C@@H]1[C@H](NP(=O)(c1ccccc1)c1ccccc1)c1ccccc1 | inactive |  |
| CN1CCN(c2nc3cc(C(F)(F)F)ccc3n3cccc23)CC1 | inactive |  |
| CC(C)(C)c1ccccc1OCCN1CCCC1 | 5.62 µM (active) |  |
| O=C(O)c1ccccc1-c1ccccc1C(=O)Nc1ccc2c(c1)Cc1cc(F)ccc1-2 |  | -13.4% [at 11.4 µM] |
| CCN1C(=O)[C@H]2[C@H]3[C@H](O)[C@H](O)C/C(=N/OCC(C)C)[C@@H]3CC[C@@H]2C1=O |  | 8.5% [at 11.4 µM] |
| COc1ccccc1CNc1ncnc2ccc(-c3cccnc3)cc12 | 5.01 µM (active) |  |
| COc1cc(C2C(C#N)=C(N)OC3=C2C(=O)CCC3)cc(OC)c1OC(=O)N1CCOCC1 (stereo not given) | inactive |  |
| Cc1ccc(-c2nc3c(=O)n(C)c4ccccc4c3o2)cc1 | inactive |  |
| Clc1ccccc1C(Nc1ncccn1)Nc1ncccn1 |  | 1.87% [at 11.4 µM] |
| Cc1[nH]c2c(C)ccc(C)c2c1CC(=O)O |  | -12.2% [at 11.4 µM] |
| CCCNC(=O)OC[C@@H]1O[C@H](CCO/N=C\c2ccc(C(=O)N3[C@H](c4ccc(C)cc4)[C@@H](C)CC[C@H]3C(=O)OC)cc2)C=C[C@@H]1Oc1ccc(OC)cc1 |  | 9.53% [at 11.4 µM] |
| C[C@@H]1Oc2ccc(C(=O)C[C@@H](C(=O)O)c3ccc4c(c3)OCO4)cc2O1 |  | -15.2% [at 11.4 µM] |
| Clc1ccc(Cl)c(Nc2ccnc(SCc3ccccc3)n2)c1 |  | -0.772% [at 11.4 µM] |
| C[C@H](N=C(NC#N)Nc1ccncc1)C(C)(C)C | inactive |  |
